Shiga inhibitor = A qHTS for Small Molecule Inhibitors of Shiga Toxin; Vero cells, Shiga toxin protein synthesis inhibition reporter; inhibition, % at 38.7 µM; 9.2% of 290,000 active; in the data active = inhibition mostly above about 28%, no sharp cut-off; inactive = mostly below about 43%; note: 0% is about no effect
Cycloheximide cs = Cycloheximide Counterscreen for Small Molecule Inhibitors of Shiga Toxin. 12% of 300,000 active. max response, %. cell reporter, cycloheximide protein synthesis inhibition counterscreen. AID 2314, 2010; in the data active = max response mostly above about 13%, no sharp cut-off; inactive = mostly below about 14%; note: read at 38.3 µM for the half of the compounds with a filed dose; 0% is about no effect
SARS PLP yeast = qHTS of Yeast-based Assay for SARS-CoV PLP; AID 485353, 2010; Potency, µM (titrated, usually from 32.9 µM), without a hit: top-dose activity, positive = growth rescue, most hits filed as activators; S. cerevisiae expressing SARS-CoV PLpro, growth rescue; 0.19% of 330,000 active; note: potency is the fitted concentration of half-maximal effect; 0% is about no effect; nearly all actives have a fitted effect of over 55% in size
NS1 inh = qHTS Assay for Inhibitors of Influenza NS1 Protein Function; Potency, µM (doses to about 46.1 µM), for the others: at the top dose activity, positive = more growth; 0.4% of 270,000 active; note: potency is the fitted concentration of half-maximal effect; actives are rising curves; nearly all actives have a fitted effect of over 50% in size
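Compounds were scored for reversing the slow growth caused by influenza A NS1 in S. cerevisiae, measured by optical density at 600 nm. Assay medium contained 2% galactose at pH 6.0; NS1-free yeast of the same strain were the positive control.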
The depositor's hits bear a star; u = inconclusive; x = no result given; + = active, no number. A selection: hits, their analogues and other compounds. The true share with any hit is near 12%. Unless noted, calls come from the whole dose curve.

SMILES	Shiga inhibitor	Cycloheximide cs	SARS PLP yeast	NS1 inh
CC(C)[C@@H](C)/C=C\[C@@H](C)[C@@H]1CC[C@H]2C3=CC=C4C[C@@H](O)CC[C@]4(C)[C@H]3CC[C@]21C	x	x	x	-1%
COC(=O)[C@]1(C)N[C@H](CN(C)C(=O)c2ccc(C(C)(C)C)cc2)[C@@H]2C(=O)N(Cc3ccccc3)C(=O)[C@@H]21	x	x	-6%	x
CCN1CN(Cc2ccco2)CNC1=S	7	-2	-6%	11%
COc1ccc(C#Cc2ccc3c(c2)c(=O)c2ccccc2n3C)cc1	4	1	x	12%
N#Cc1cn(-c2ccccc2)nc1-c1ccccc1	25	21*	1%	-6%
Cc1cccc(NC(=O)N2CCCCCC2)c1	56*	38*	-2%	0%
O=C(Nc1cccc(F)c1)Nc1cccc(Cl)c1	x	28*	-21%	-96%
O=C(/C=C/c1ccccc1)Nc1ccc(CN2CCOCC2)cc1	35*	47*	u	-1%
CCC(O)c1cc2c(cc1NC(=O)c1ccc(C)cc1)OCCO2 (stereo not drawn)	34	17	-8%	-38%
O=C(CCc1ccccc1)Nc1cccc(NC(=O)CCc2ccccc2)c1	-12	-2	-8%	3%
CCOC(=O)CNC(=O)c1cc(-c2ccc3c(c2)OCCO3)oc1C	63*	44*	-9%	-2%
Clc1ccc(-c2nnc3cccc(Cl)n23)c(Cl)c1	-13	-3	10%	-46%
Nc1ccc(Br)c2c1C(=O)c1ccccc1C2=O	20	28*	-9%	-94%
COc1ccccc1N1CCN(S(C)(=O)=O)CC1	12	12	12%	5%
c1csc(-c2nnc(N3CCCCCC3)c3ccccc23)c1	77*	15*	-11%	-18%
COc1ccc(OC)c(NC(=O)c2cnn(-c3ccccc3)c2C)c1	27	8	-21%	-69%
O=C(O/N=C(\c1ccccc1)c1ccncc1)c1ccccc1Cl	-6	-1	-16%	x
CCCCN1C(=O)NC2NC(=O)NC21 (stereo not drawn)	-2	5	17%	0%
O=[N+]([O-])c1ccc(N=Nc2ncc[nH]2)cc1	45	16*	-11%	-65%
COc1ccc(NC(=O)c2nc(S(=O)(=O)Cc3cccc(C)c3)ncc2Cl)c(OC)c1	1	4	8%	-2%
NC(=O)[C@H](Cc1cc2ccccc2s1)NC(=O)[C@@H]1CC2(CC(c3cccc(NC(=O)[C@@H]4CCC(=O)N4)c3)=NO2)CN1C(=O)c1ccccc1 (stereo partly drawn)	-19	-3	5%	-1%
Cc1ccc(NC(=O)c2ccncc2)cc1[N+](=O)[O-]	16	19*	-2%	12%
Cc1ccc(NC2=CC(=O)CC(C)(C)C2)c(N)c1	128*	60*	1%	u
O=c1[nH]c(C2CCN(S(=O)(=O)/C=C/c3ccccc3)CC2)nc2c1nnn2Cc1ccc(F)cc1	-2	-4	2%	u
CNc1nnc(-c2ccc(OC)cc2)s1	78*	33*	-2%	-8%
SMILES	Shiga inhibitor	Cycloheximide cs	SARS PLP yeast	NS1 inh
O=C(NNC(=O)c1cc2cc(Br)ccc2oc1=O)c1ccc(O)cc1	-4	-3	0%	-4%
CN(C)S(=O)(=O)c1cccc(NC(=O)Cn2cc(C(F)(F)F)cc(Cl)c2=O)c1	71*	7	-5%	x
COc1cccc(-c2nnc(Nc3nc4c(F)cccc4s3)o2)c1	82*	38	-18%	-14%
O=C(NNC(=S)NC(=O)c1cccnc1)c1ccc(Cl)cc1	-26	19*	-10%	-87%
COc1ccc(/C(N)=N/OC(=O)Cc2ccccc2[N+](=O)[O-])cc1	40	31*	-5%	-3%
Nc1cc(N)c(OCC(F)(F)F)cc1OCC(F)(F)F	7	2	-5%	u
CSc1cccc(NC(=O)CSc2ncccc2C(=O)Oc2cccc([N+](=O)[O-])c2)c1	-1	17*	0%	3%
O=[N+]([O-])c1ccc(/C=C/C2=NN(c3ccccc3)C(c3ccco3)C2)cc1 (stereo not drawn)	41	15*	-17%	10%
Cc1ccc(S(=O)(=O)CCc2nc3ccccc3s2)cc1	20	5	14%	-8%
Cc1ccc(/C=C2/NC(=O)[C@H](C)NC2=O)cc1	26	15*	3%	-1%
Cc1ccc(-c2nnc(Nc3ccccc3)o2)cc1	42	24*	-6%	-46%
CC1Oc2ccccc2N(CC(=O)N2CCCCCC2)C1=O (stereo not drawn)	-17	7	-1%	19%
COc1ccc(CCN(C)C2CCCN(C(=O)c3ccnn3C)C2)cc1OC (stereo not drawn)	-5	-2	0%	-2%
COCc1ccc(C(=O)N2CCC(CCC(=O)Nc3cccc(C)c3)CC2)s1	-17	-4	-6%	6%
O=C(O)c1ccc(N/N=C/c2cc3ccccc3nc2Cl)cc1	84*	38*	-3%	-44%
O=C(CCC(=O)NC12CC3CC(CC(C3)C1)C2)NC1CCCCC1	-7	1	14%	4%
C=CCN(C#N)c1nc(OC)nc(N2CCCC2)n1	-19	2	-5%	-14%
Cn1cc(S(=O)(=O)N2CCOCC2)cc1C(=O)NCCc1ccccc1	9	-3	-1%	14%
O=C(c1cccc(Cl)c1)N1CCC(=O)N([C@H](COCc2cccc(Cl)c2)Cc2ccccc2)CC1	3	13	x	x
CC(C)C(Nc1ncnc2c1oc1ccccc12)C(=O)O (stereo not drawn)	24	-2	0%	-5%
CCc1nc2oc3ccccc3c(=O)c2c(=O)n1CCOC	-1	-1	-1%	-3%
O=C(NC1CC1)C1=C[C@H](c2ccc(C(F)(F)F)cc2)C[C@H](OCc2ccc(CO)cc2)O1	28*	24*	-2%	2%
COc1ccc(NC(=O)Nc2nc3c(s2)CCCC3)cc1	16	19*	-46%	-17%
O=C(N/N=C/c1cccc(F)c1)c1ccc(Cl)cc1	119*	44*	-3%	-3%
COc1ccc(CCC(=O)Nc2nnc(C(C)(C)C)s2)cc1	14	-3	-3%	1%
SMILES	Shiga inhibitor	Cycloheximide cs	SARS PLP yeast	NS1 inh
CCOC(=O)C1CCN(C(=O)C2CCC(=O)N(Cc3cccc(C(F)(F)F)c3)C2)CC1 (stereo not drawn)	32	14*	4%	10%
CC(=O)c1ccc(OCc2cc(C(=O)N3CCCCCCC3)no2)cc1	57*	57*	-3%	-49%
O=C1NC(=S)N/C1=C\C=C\c1ccccc1	50*	30*	-6%	-38%
CCOc1cc(C2NN=C(c3ccccc3)S2)ccc1OCc1ccccc1Cl (stereo not drawn)	66*	45*	-5%	-23%
CN(C)C(=O)N1CCC(C(=O)NCc2ccccc2)CC1	12	-2	0%	7%
NS(=O)(=O)c1cccc(NC(=O)Cn2cc(C(F)(F)F)cc(Cl)c2=O)c1	9	-1	-1%	0%
O=[N+]([O-])c1ccc(N=NN(CCO)CCO)cc1	-11	4	0%	3%
CC(=O)NC1=NN(C(C)=O)C(C)(c2cccs2)S1 (stereo not drawn)	-5	-1	13%	4%
O=C(Nc1ccc(N2CCCC2)cc1)C(Cl)c1ccccc1 (stereo not drawn)	70*	32*	u	12%
CC(=O)N1CCN(C(=O)c2ccc3oc(CCCc4ccccc4)nc3c2)CC1	16	35*	u	-5%
COC(=O)c1nnn(CC(=O)NC(=O)Nc2ccccc2)c1C(=O)OC	-13	-5	12%	18%
COC(=O)c1cc2ccccc2c(=O)s1	9	15*	-10%	-12%
